Assay results published in PubChem BioAssay.
The source made the active and inactive calls.

Legend:
[1] = tested on: Plasmodium falciparum Sir2 (PF13_0152, Sir2A); assay: pfSir2 binders on small-molecule microarrays, primary screen, biochemical, small-molecule microarray, 635 nm fluorescence (AID 1098); settings: small-molecule microarray binding, fluorescence 635 nm; higher = more signal;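 also: score merges spot fluorescence intensity with its signal-to-noise ratio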
[2] = small-molecule microarray binders of probe aDKK1, primary screen, biochemical, biotinylated probe, 635/667 nm fluorescence (AID 1099); settings: higher = more signal;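 also: score merges 667nm spot fluorescence with signal to noise across triplicate slides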
[3] = small-molecule microarray binders of probe aCHRDL2, primary screen, biochemical, biotinylated probe, 635/667 nm fluorescence (AID 1100); settings: higher = more signal
[4] = splicing luciferase reporter signal modulators, primary screen, spliceosome inhibition project, cell-based, HEK293, splice +/- reporter (AID 1101); settings: luminescence, 24 h, higher = more signal, called active from +8 up or from −8 down;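 also: HEK293 cells carrying a splicing-competent luciferase reporter gene; test concentration not given here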
[5] = target: Fibroblast growth factor 10 (Homo sapiens) (UniProt O15520); assay: FGF10 binders on small-molecule microarrays, primary screen, biochemical, small-molecule microarray, 635 nm fluorescence (AID 1102); settings: FGF10 binding, fluorescence 635 nm, higher = more signal
Sequence of Fibroblast growth factor 10 (Homo sapiens) (O15520 whole entry, looked up): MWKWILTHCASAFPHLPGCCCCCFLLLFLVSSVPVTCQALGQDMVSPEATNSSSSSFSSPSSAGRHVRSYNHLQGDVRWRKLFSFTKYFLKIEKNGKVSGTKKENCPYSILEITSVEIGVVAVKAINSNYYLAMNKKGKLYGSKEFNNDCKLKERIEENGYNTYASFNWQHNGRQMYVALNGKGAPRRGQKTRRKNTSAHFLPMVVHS

[6] = tested on: glycogen synthase kinase-3 (GSK3A per assay name; protocol says GSK3B); assay: GSK3 binders on small-molecule microarrays, primary screen, biochemical, small-molecule microarray, 635 nm fluorescence, GSK3A (AID 1103); settings: small-molecule microarray binding, fluorescence 635 nm; higher = more signal; also: the record names both GSK3A and GSK3B
[7] = target: Epidermal growth factor receptor (Homo sapiens) (UniProt P00533); assay: EGFR binders on small-molecule microarrays, primary screen, biochemical, small-molecule microarray, 635 nm fluorescence (AID 1104); settings: EGFR binding, higher = more signal;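 also: score merges 667 nm emission intensity with spot signal to noise over triplicate slides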
Sequence of Epidermal growth factor receptor (Homo sapiens) (P00533 whole entry, looked up): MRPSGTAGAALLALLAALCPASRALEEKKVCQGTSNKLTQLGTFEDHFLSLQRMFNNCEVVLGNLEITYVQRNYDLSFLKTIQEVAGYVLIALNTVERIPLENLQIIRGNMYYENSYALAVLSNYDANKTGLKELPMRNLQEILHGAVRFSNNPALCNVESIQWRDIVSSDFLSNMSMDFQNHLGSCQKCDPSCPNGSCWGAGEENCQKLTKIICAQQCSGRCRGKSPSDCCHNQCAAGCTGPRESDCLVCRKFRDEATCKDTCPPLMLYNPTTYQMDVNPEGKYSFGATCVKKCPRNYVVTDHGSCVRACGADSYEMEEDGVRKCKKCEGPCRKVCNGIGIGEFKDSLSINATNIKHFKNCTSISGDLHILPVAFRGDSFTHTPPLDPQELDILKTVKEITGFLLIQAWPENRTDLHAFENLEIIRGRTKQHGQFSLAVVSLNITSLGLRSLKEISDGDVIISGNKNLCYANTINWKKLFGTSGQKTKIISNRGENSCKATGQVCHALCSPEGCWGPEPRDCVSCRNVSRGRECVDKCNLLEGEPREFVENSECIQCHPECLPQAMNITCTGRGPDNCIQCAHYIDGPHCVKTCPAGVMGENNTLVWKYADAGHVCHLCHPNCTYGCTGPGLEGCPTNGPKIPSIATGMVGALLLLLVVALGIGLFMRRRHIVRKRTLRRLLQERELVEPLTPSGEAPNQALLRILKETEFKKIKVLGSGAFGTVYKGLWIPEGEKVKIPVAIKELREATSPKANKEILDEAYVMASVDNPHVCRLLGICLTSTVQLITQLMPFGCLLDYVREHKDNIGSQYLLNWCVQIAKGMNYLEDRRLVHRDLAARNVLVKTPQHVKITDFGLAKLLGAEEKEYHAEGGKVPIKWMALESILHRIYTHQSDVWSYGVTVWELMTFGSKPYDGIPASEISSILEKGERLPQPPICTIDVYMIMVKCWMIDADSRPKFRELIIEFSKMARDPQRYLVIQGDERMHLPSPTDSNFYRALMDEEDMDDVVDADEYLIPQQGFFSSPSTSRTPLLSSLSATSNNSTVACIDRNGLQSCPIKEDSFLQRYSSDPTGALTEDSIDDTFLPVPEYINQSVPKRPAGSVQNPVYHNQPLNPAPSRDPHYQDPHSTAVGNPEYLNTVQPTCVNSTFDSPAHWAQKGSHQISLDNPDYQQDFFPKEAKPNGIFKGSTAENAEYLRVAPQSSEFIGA

[8] = target: Follistatin-related protein 3 (Homo sapiens) (UniProt O95633); assay: FSTL3 binders on small-molecule microarrays, primary screen, biochemical, small-molecule microarray, 635 nm fluorescence (AID 1105); settings: FSTL3 binding, higher = more signal;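 also: score merges emission near 667 nm and signal to noise per printed spot across three slides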
Sequence of Follistatin-related protein 3 (Homo sapiens) (O95633 whole entry, looked up): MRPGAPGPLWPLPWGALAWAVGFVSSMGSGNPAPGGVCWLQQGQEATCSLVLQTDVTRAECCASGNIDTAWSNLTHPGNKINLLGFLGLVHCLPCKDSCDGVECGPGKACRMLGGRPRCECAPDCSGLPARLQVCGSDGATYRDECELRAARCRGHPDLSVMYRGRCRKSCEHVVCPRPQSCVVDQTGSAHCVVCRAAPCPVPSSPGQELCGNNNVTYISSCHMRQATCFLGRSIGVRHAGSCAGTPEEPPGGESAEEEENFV

[9] = target: Dickkopf-related protein 1 (Homo sapiens) (UniProt O94907); assay: DKK1 binders on small-molecule microarrays, primary screen, biochemical, small-molecule microarray, 635 nm fluorescence scan (AID 1106); settings: DKK1 binding, higher = more signal;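 also: score merges emission near 667 nm with signal to noise over three replicate slides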
Sequence of Dickkopf-related protein 1 (Homo sapiens) (O94907 whole entry, looked up): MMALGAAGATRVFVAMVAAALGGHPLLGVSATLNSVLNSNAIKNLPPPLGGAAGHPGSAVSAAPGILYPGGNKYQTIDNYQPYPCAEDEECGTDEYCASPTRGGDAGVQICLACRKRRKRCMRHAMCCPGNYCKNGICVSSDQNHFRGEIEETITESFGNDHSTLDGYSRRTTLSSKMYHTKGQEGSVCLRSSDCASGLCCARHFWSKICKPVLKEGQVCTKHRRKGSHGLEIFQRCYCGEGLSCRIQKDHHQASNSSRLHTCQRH

[10] = tested on: Inhibin beta A chain (activin A); assay: INHBA (activin A) binders on microarrays, primary screen, biochemical, small-molecule microarray, 635 nm fluorescence scan (AID 1107); settings: small-molecule microarray binding, higher = more signal;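 also: mouse activin A protein probed at 4.33 µg/mL on printed slides; score merges bound-protein fluorescence near 667 nm with spot signal-to-noise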
[11] = tested on: Human papillomavirus type 1a protein E7 (residues 44-93); assay: HPV1a E7 fragment binders on microarrays, primary screen, biochemical, small-molecule microarray, residues 44-93, 635 nm fluorescence (AID 1108); settings: small-molecule microarray binding, fluorescence 635 nm; higher = more signal;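 also: E7 fragment applied at 1 µg/mL in TBST for 1 h at 4 C; score combines spot fluorescence with its signal to noise ratio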
[12] = modulators of HCV replicon luciferase signal, primary screen, HCV replication inhibitor project, Huh7 cells, luciferase reporter (AID 1109); settings: 48 h, higher = more signal;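 also: huh7 hepatoma cells harbouring a luciferase neomycin HCV replicon reporter; luciferase luminescence as measure of HCV replicon replication; test concentration not given here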
[13] = target: Left-right determination factor 2 (Homo sapiens) (UniProt O00292); assay: LEFTY2 binders on small-molecule microarrays, primary screen, biochemical, small-molecule microarray, 635 nm fluorescence scan (AID 1110); settings: LEFTY2 binding, higher = more signal
Sequence of Left-right determination factor 2 (Homo sapiens) (O00292 whole entry, looked up): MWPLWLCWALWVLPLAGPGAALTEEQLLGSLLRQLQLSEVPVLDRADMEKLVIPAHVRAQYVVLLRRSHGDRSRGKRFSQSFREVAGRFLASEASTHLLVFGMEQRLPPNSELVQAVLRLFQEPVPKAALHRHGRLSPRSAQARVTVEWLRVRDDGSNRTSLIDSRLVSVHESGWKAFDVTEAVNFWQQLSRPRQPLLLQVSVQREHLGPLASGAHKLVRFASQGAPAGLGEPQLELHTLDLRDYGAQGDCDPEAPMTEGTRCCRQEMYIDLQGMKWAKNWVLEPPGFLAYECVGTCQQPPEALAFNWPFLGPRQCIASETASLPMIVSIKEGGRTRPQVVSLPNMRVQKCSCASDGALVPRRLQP

[14] = target: Calmodulin-1 (Homo sapiens) (UniProt P0DP23); assay: CALM1 binders on microarrays, EGTA buffer, profiling panel, biochemical, small-molecule microarray, Cy5-labelled CALM1 (AID 1111); settings: Cy5-CALM1 binding fluorescence, higher = more signal;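 also: labelled calmodulin applied in Tris saline Tween buffer holding calcium plus EGTA and DTT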
[15] = target: Calmodulin-1 (Homo sapiens) (UniProt P0DP23); assay: calcium-bound CALM1 binders on microarrays, profiling panel, artefact control for SMM control-protein annotation, biochemical, small-molecule microarray, Cy5-labelled CALM1, plus calcium (AID 1112); settings: Cy5-CALM1 binding fluorescence, higher = more signal;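 also: score merges spot fluorescence with signal to noise from triplicate slides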
[16] = small-molecule microarray binders of probe aWnt5a, primary screen, biochemical, biotinylated probe, 635/667 nm fluorescence (AID 1113); settings: higher = more signal;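 also: score merges 667 nm fluorescence intensity with signal-to-noise per printed feature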
[17] = small-molecule microarray binders of probe aShh, primary screen, biochemical, biotinylated probe, 635/667 nm fluorescence (AID 1114); settings: higher = more signal;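 also: probe is biotin-labelled aShh protein from a stem cell growth factor screen; measures binding of labelled protein to compounds printed on the slide; score merges feature fluorescence at 667 nm with signal-to-noise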
[18] = small-molecule microarray binders of probe aNog, primary screen, biochemical, biotinylated probe, 635/667 nm fluorescence (AID 1115); settings: higher = more signal;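 also: probe is biotinylated aNog protein used at 0.15 µg/mL for 1 h at 4 C; z-score combines 667 nm fluorescence of each spot with its signal to noise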
[19] = target: Torsin-1A-interacting protein 1 (Homo sapiens) (UniProt Q5JTV8); assay: LAP1 binders from COS7 cell lysate, primary screen, small-molecule microarray, 635/667 nm fluorescence (AID 1116); settings: COS7-hLAP1 lysate binding, 635 nm fluorescence, higher = more signal
Sequence of Torsin-1A-interacting protein 1 (Homo sapiens) (Q5JTV8 whole entry, looked up): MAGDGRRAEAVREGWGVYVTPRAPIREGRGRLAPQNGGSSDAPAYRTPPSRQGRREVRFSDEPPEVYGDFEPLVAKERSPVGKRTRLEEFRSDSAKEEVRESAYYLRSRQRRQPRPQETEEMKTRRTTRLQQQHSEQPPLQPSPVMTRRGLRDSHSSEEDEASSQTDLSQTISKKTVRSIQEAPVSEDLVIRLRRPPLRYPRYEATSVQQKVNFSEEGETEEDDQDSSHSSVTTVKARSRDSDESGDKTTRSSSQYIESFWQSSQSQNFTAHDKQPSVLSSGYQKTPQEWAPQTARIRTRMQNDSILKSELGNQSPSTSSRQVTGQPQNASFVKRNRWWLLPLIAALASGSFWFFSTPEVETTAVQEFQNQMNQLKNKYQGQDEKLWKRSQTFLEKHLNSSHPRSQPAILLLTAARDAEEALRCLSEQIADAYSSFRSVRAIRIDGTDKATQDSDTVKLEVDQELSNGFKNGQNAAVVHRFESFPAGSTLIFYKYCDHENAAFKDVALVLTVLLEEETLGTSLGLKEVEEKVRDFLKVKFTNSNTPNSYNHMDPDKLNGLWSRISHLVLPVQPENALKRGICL

[20] = target: Alpha-bungarotoxin (Bungarus multicinctus) (UniProt P60615); assay: alpha-bungarotoxin binders on microarray, profiling panel, artefact control for SMM control protein annotation, biochemical, small-molecule microarray, Alexa647 label, 635/667 nm fluorescence (AID 1117); settings: alpha-BTX-A647 binding fluorescence, higher = more signal
Sequence of Alpha-bungarotoxin (Bungarus multicinctus) (P60615 whole entry, looked up): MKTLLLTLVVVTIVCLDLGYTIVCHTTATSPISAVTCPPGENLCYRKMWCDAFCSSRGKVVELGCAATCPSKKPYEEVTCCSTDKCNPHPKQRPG

Structure (SMILES) | composite z-score [1] | composite z-score [2] | composite z-score [3] | z-score [4] | composite z-score [5] | composite z-score [6] | composite z-score [7] | composite z-score [8] | composite z-score [9] | composite z-score [10] | composite z-score [11] | z-score [12] | composite z-score [13] | composite z-score [14] | composite z-score [15] | composite z-score [16] | composite z-score [17] | composite z-score [18] | composite z-score [19] | composite z-score [20]
CN(C)CCCCNC(=O)[C@@H]1C[C@@H]2C(=O)N[C@@H](CCCCN)C(=O)N2[C@@H]1c1ccc(O)cc1 | 1.09 | -0.0238 | 0.309 | -0.162 (inactive) | 0.41 | 1.07 | 0.606 | 0.463 | 1.26 | 0.684 | 0.0215 | -1.04 | 0.886 | 1.53 | -0.288 | 0.0725 | 0.213 | 0.654 | 0.677 | 1.36
COC(=O)[C@@]1(Cc2ccc(OC)cc2)[C@H]2c3cc(C(=O)N4CCCC4)n(Cc4nc5ccccc5[nH]4)c3C[C@H]2CN1C(=O)c1ccccc1 | 1.36 | 1.48 | 1.34 | -1.29 (inactive) | 0.77 | 0.54 | 0.206 | 1.05 | -0.49 | 1.28 | 1.38 | -2.61 | -0.413 | 2.7 | 1.54 | 0.216 | 0.215 | 2.39 | 2.79 | 1.07
COc1cc2c(cc1O)C(c1cccs1)N(Cc1ccc([N+](=O)[O-])o1)CC2 (stereo not given) | 1.15 | 0.728 | 0.27 | -0.505 (inactive) | 0.876 | 0.0693 | -0.033 | -0.0839 | -0.466 | -0.131 | 0.665 | -0.213 | -0.333 | 1.5 | 0.33 | -0.0303 | 0.155 | 1.19 | -0.194 | 0.766
COC(=O)[C@@]1(Cc2ccccc2)[C@H]2c3cc(C(=O)N(C)C)n(CCc4c[nH]c5ccc(O)cc45)c3C[C@H]2CN1C(=O)c1ccccc1 | 0.0625 | 0.665 | 1.2 | -1.99 (inactive) | 0.288 | 0.435 | 0.121 | 0.594 | -0.0414 | 1.3 | 1.32 | -2.07 | -0.119 | 1.2 | 0.0493 | 0.0031 | -0.0146 | 0.843 | 1.48 | 0.194
CCCC=C(CCC)[C@@H](NC(=O)OCC(C)C)c1ccccc1 | 0.32 | 0.907 | 1.34 | -1.82 (inactive) | 0.497 | 0.659 | 0.111 | 0.663 | -0.0115 | 0.622 | 0.861 | -1.18 | -0.0453 | 1.65 | 0.438 | 0.806 | 0.717 | 1.99 | 0.226 | 0.703
CO[C@H]1O[C@H](CO)[C@@H](OC(=O)Nc2cccc(F)c2)[C@H](OC(=O)Nc2ccccc2)[C@H]1OC(=O)Nc1ccccc1 | 1.46 | -0.0312 | 0.55 | -0.0505 (inactive) | 1.52 | 1.35 | 0.162 | 1.49 | 0.18 | 0.417 | 1.52 | -3.16 | 0.238 | 0.183 | -0.467 | -0.0222 | 0.536 | 0.919 | 1.29 | 1.53
CC(C)=CCCC(C)=CC(O)C1C=CC2C(=O)N(c3ccccc3)C(=O)C2N1Nc1ccc(C(C)C)cc1 (stereo not given) | 0.855 | -0.0008 | 0.816 | 0.433 (inactive) | 0.691 | 0.615 | -0.0514 | 0.966 | -0.609 | 0.583 | 1.45 | -0.0821 | -0.0675 | 0.943 | 0.415 | 0.163 | 0.0839 | 1.6 | 0.203 | 0.925
CS(=O)(=O)CCOC(=O)C1=CC(CCCO)=CC(c2ccc(CN3CCCC3)cc2)N(Cc2cccc(OC(F)(F)F)c2)C=C1C(=O)OCCS(C)(=O)=O (stereo not given) | 1.02 | 0.275 | 0.367 | 0.0999 (inactive) | 1.19 | 0.997 | 0.582 | 0.945 | 0.468 | 1.32 | 1.22 | -2.99 | 0.558 | 0.784 | 0.217 | 0.133 | 0.0434 | -0.149 | 1.17 | 0.822
O=c1cccc(-c2ccccc2Cl)o1 | -0.462 | -0.0639 | -0.456 | 0.477 (inactive) | 0.425 | 0.0083 | 0.0031 | -0.0893 | 0.157 | 0.747 | 0.201 | -0.143 | -0.12 | -0.559 | -0.503 | -0.124 | 0.0952 | -0.593 | 0.21 | -0.183
COCCOC(=O)N1C(=O)[C@@]2(c3ccccc31)[C@H](C(=O)N1CCCCCCC1)[C@H]1C(=O)O[C@H](c3ccccc3)[C@H](c3ccccc3)N1[C@@H]2c1ccc(OCCO)cc1 | 2.08 | 3.12 | 1.76 | -0.69 (inactive) | 1.69 | 1.49 | 2.05 | 1.79 | 2.72 | 1.77 | 1.63 | -2.07 | 1.91 | 3.2 | 1.76 | 1.65 | 3.65 | 3.67 | 5.73 | 4.02
C=C(CCCC)C(=O)CC[C@@H](OC(C)=O)c1ccc(CO)o1 | 1.24 | -0.269 | -0.457 | 0.251 (inactive) | 1.12 | 0.179 | -0.353 | 0.523 | 0.0693 | 0.945 | 0.0497 | -1.21 | 0.523 | -0.854 | -1.12 | -0.18 | -0.206 | 0.0417 | 2.04 | -0.217
